# Where “and” joins values, the source holds several entries; their conditions need not be identical. Identical values can stand only once. Screen size: about 5,500 compounds; about 2,000 (36%) were called active. Another 18% or so got no clear call; they are omitted. Cut-off read from the data, not from the text of the source: active = normalized growth mostly below about 0.91 (no sharp cut-off); inconclusive = no clear call, values can overlap the other calls; inactive = mostly above about 0.92. The list shows a part of the results. A structure can be active in one record and inactive in another.
# Assay: chemical genetic growth profiling, strain panel (AID 1159580);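 note: tested at 20 µM; growth read once vehicle control cultures reached saturation at 30 °C; 1 = growth at the plate median or of vehicle wells; lower values mean less growth of the strain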
# Details: growth OD
structure (smiles),measurement,setting,value
CCN(CC)C(=S)SSC(=S)N(CC)CC,normalized growth,"S. cerevisiae deletion strains, locus YJR075W, strain HOC1, stronger effect = lower value",0.0635 (active) and 0.949 (inactive)
same,normalized growth,"S. cerevisiae deletion strains, locus YKL009W, strain mrt4, stronger effect = lower value",0.606 (active)
same,normalized growth,"S. cerevisiae deletion strains, locus YKL068W, stronger effect = lower value",0.0556 (active)
same,normalized growth,"S. cerevisiae deletion strains, locus YKL085W, strain MDH1 (second series), stronger effect = lower value",0.0512 (active)
same,normalized growth,"S. cerevisiae deletion strains, locus YKL085W, strain MDH1, stronger effect = lower value",0.0512 (active)
same,normalized growth,"S. cerevisiae deletion strains, locus YKL160W, strain elf1, stronger effect = lower value",0.0678 (active)
same,normalized growth,"S. cerevisiae deletion strains, locus YKL190W, strain CNB1, stronger effect = lower value",0.0509 (active)
same,normalized growth,"S. cerevisiae deletion strains, locus YKR001C, strain vps1, stronger effect = lower value",0.0705 (active)
same,normalized growth,"S. cerevisiae deletion strains, locus YKR026C, strain gcn3, stronger effect = lower value",0.0628 (active)
same,normalized growth,"S. cerevisiae deletion strains, locus YKR091W, strain srl3, stronger effect = lower value",0.0583 (active)
same,normalized growth,"S. cerevisiae deletion strains, locus YLL001W, strain dnm1, stronger effect = lower value",0.0613 (active)
same,normalized growth,"S. cerevisiae deletion strains, locus YLL026W, stronger effect = lower value",0.0601 (active)
same,normalized growth,"S. cerevisiae deletion strains, locus YLL041C, strain sdh2, stronger effect = lower value",0.0577 (active)
same,normalized growth,"S. cerevisiae deletion strains, locus YLR027C, strain aat2, stronger effect = lower value",0.0572 (active)
same,normalized growth,"S. cerevisiae deletion strains, locus YLR039C, strain RIC1, stronger effect = lower value",0.0861 (active)
same,normalized growth,"S. cerevisiae deletion strains, locus YLR058C, strain SHM2, stronger effect = lower value",0.0583 (active)
same,normalized growth,"S. cerevisiae deletion strains, locus YLR102C, strain apc9, stronger effect = lower value",0.0612 (active)
same,normalized growth,"S. cerevisiae deletion strains, locus YLR113W, strain HOG1, stronger effect = lower value",0.133 (active)
same,normalized growth,"S. cerevisiae deletion strains, locus YLR221C, strain rsa3, stronger effect = lower value",0.0619 (active)
same,normalized growth,"S. cerevisiae deletion strains, locus YLR258W, strain gsy2, stronger effect = lower value",0.0609 (active)
same,normalized growth,"S. cerevisiae deletion strains, locus YLR262C, strain YPT6 (second series), stronger effect = lower value",0.0822 (active)
same,normalized growth,"S. cerevisiae deletion strains, locus YLR262C, strain YPT6, stronger effect = lower value",0.109 (active)
same,normalized growth,"S. cerevisiae deletion strains, locus YLR268W, strain sec22, stronger effect = lower value",0.061 (active)
same,normalized growth,"S. cerevisiae deletion strains, locus YLR320W, strain mms22, stronger effect = lower value",0.087 (active)
same,normalized growth,"S. cerevisiae deletion strains, locus YLR330W, strain CHS5, stronger effect = lower value",0.0617 (active)
same,normalized growth,"S. cerevisiae deletion strains, locus YLR342W, strain FKS1 (second series), stronger effect = lower value",0.0677 (active)
same,normalized growth,"S. cerevisiae deletion strains, locus YLR342W, strain FKS1, stronger effect = lower value",0.0645 (active)
same,normalized growth,"S. cerevisiae deletion strains, locus YLR357W, strain rsc2, stronger effect = lower value",0.119 (active)
same,normalized growth,"S. cerevisiae deletion strains, locus YLR370C, strain arc18, stronger effect = lower value",0.0622 (active)
same,normalized growth,"S. cerevisiae deletion strains, locus YLR371W, strain rom2, stronger effect = lower value",0.0655 (active)
same,normalized growth,"S. cerevisiae deletion strains, locus YLR384C, strain iki3, stronger effect = lower value",0.0605 (active)
same,normalized growth,"S. cerevisiae deletion strains, locus YLR418C, strain cdc73, stronger effect = lower value",0.0926 (active)
same,normalized growth,"S. cerevisiae deletion strains, locus YML016C, strain PPZ1, stronger effect = lower value",0.052 (active)
same,normalized growth,"S. cerevisiae deletion strains, locus YML032C, strain rad52, stronger effect = lower value",0.263 (active)
same,normalized growth,"S. cerevisiae deletion strains, locus YML120C, strain ndi1, stronger effect = lower value",0.0591 (active)
same,normalized growth,"S. cerevisiae deletion strains, locus YML124C, strain tub3, stronger effect = lower value",0.0572 (active)
same,normalized growth,"S. cerevisiae deletion strains, locus YMR058W, strain fet3, stronger effect = lower value",0.0624 (active)
same,normalized growth,"S. cerevisiae deletion strains, locus YMR078C, strain ctf18, stronger effect = lower value",0.073 (active)
same,normalized growth,"S. cerevisiae deletion strains, locus YMR125W, strain sto1, stronger effect = lower value",0.0735 (active)
same,normalized growth,"S. cerevisiae deletion strains, locus YMR129W, stronger effect = lower value",0.0588 (active)
same,normalized growth,"S. cerevisiae deletion strains, locus YMR205C, strain PFK2, stronger effect = lower value",0.088 (active)
same,normalized growth,"S. cerevisiae deletion strains, locus YMR223W, strain ubp8, stronger effect = lower value",0.0608 (active)
same,normalized growth,"S. cerevisiae deletion strains, locus YMR231W, strain pep5, stronger effect = lower value",0.0654 (active)
same,normalized growth,"S. cerevisiae deletion strains, locus YMR263W, strain SAP30, stronger effect = lower value",0.0587 (active)
same,normalized growth,"S. cerevisiae deletion strains, locus YMR307W, strain GAS1, stronger effect = lower value",0.0974 (active)
same,normalized growth,"S. cerevisiae deletion strains, locus YNL067W, strain RPL9B, stronger effect = lower value",0.0505 (active)
same,normalized growth,"S. cerevisiae deletion strains, locus YNL071W, strain lat1, stronger effect = lower value",0.0618 (active)
same,normalized growth,"S. cerevisiae deletion strains, locus YNL128W, strain TEP1, stronger effect = lower value",0.0626 (active) and 0.0798 (active)
same,normalized growth,"S. cerevisiae deletion strains, locus YNL153C, strain GIM3, stronger effect = lower value",0.0777 (active)
same,normalized growth,"S. cerevisiae deletion strains, locus YNL175C, strain NOP13, stronger effect = lower value",0.342 (active)
same,normalized growth,"S. cerevisiae deletion strains, locus YNL183C, strain NPR1, stronger effect = lower value",-0.00035 (active)
same,normalized growth,"S. cerevisiae deletion strains, locus YNL197C, strain WHI3, stronger effect = lower value",0.0658 (active)
same,normalized growth,"S. cerevisiae deletion strains, locus YNL209W, strain ssb2, stronger effect = lower value",0.06 (active)
same,normalized growth,"S. cerevisiae deletion strains, locus YNL224C, strain SQS1, stronger effect = lower value",0.179 (active)
same,normalized growth,"S. cerevisiae deletion strains, locus YNL233W, strain BNI4, stronger effect = lower value",0.0544 (active)
same,normalized growth,"S. cerevisiae deletion strains, locus YNL248C, strain rpa49, stronger effect = lower value",0.0771 (active)
same,normalized growth,"S. cerevisiae deletion strains, locus YNL250W, strain rad50, stronger effect = lower value",0.0637 (active)
same,normalized growth,"S. cerevisiae deletion strains, locus YNL271C, strain bni1, stronger effect = lower value",0.0645 (active)
same,normalized growth,"S. cerevisiae deletion strains, locus YNL298W, strain CLA4, stronger effect = lower value",0.0615 (active)
same,normalized growth,"S. cerevisiae deletion strains, locus YNL307C, strain MCK1, stronger effect = lower value",0.0703 (active)
same,normalized growth,"S. cerevisiae deletion strains, locus YNL322C, strain KRE1 (second series), stronger effect = lower value",0.0666 (active)
same,normalized growth,"S. cerevisiae deletion strains, locus YNL322C, strain KRE1, stronger effect = lower value",0.0502 (active) and 0.997 (inactive)
same,normalized growth,"S. cerevisiae deletion strains, locus YNR049C, strain mso1, stronger effect = lower value",0.0606 (active)
same,normalized growth,"S. cerevisiae deletion strains, locus YNR052C, strain pop2, stronger effect = lower value",0.138 (active)
same,normalized growth,"S. cerevisiae deletion strains, locus YOL006C, strain TOP1, stronger effect = lower value",0.104 (active)
same,normalized growth,"S. cerevisiae deletion strains, locus YOL012C, strain htz1",0.179 (active)
same,normalized growth,"S. cerevisiae deletion strains, locus YOL147C, strain pex11, stronger effect = lower value",0.946 (inactive)
same,normalized growth,"S. cerevisiae deletion strains, locus YOR001W, strain rrp6, stronger effect = lower value",0.0666 (active)
same,normalized growth,"S. cerevisiae deletion strains, locus YOR061W, strain CKA2, stronger effect = lower value",0.0499 (active)
same,normalized growth,"S. cerevisiae deletion strains, locus YOR069W, strain VPS5, stronger effect = lower value",0.0518 (active)
same,normalized growth,"S. cerevisiae deletion strains, locus YOR070C, strain gyp1, stronger effect = lower value",0.0741 (active)
same,normalized growth,"S. cerevisiae deletion strains, locus YOR080W, strain dia2, stronger effect = lower value",0.0684 (active)
same,normalized growth,"S. cerevisiae deletion strains, locus YOR083W, strain WHI5 (second series), stronger effect = lower value",0.0704 (active)
same,normalized growth,"S. cerevisiae deletion strains, locus YOR083W, strain WHI5, stronger effect = lower value",0.0659 (active)
same,normalized growth,"S. cerevisiae deletion strains, locus YOR106W, strain vam3, stronger effect = lower value",0.0652 (active)
same,normalized growth,"S. cerevisiae deletion strains, locus YOR136W, strain idh2, stronger effect = lower value",0.0727 (active)
same,normalized growth,"S. cerevisiae deletion strains, locus YOR144C, strain elg1, stronger effect = lower value",0.803 (active)
same,normalized growth,"S. cerevisiae deletion strains, locus YOR184W, strain ser1, stronger effect = lower value",0.0638 (active)
same,normalized growth,"S. cerevisiae deletion strains, locus YOR231W, strain MKK1, stronger effect = lower value",0.117 (active)
same,normalized growth,"S. cerevisiae deletion strains, locus YOR265W, strain rbl2, stronger effect = lower value",0.0575 (active)
same,normalized growth,"S. cerevisiae deletion strains, locus YOR270C, strain vph1, stronger effect = lower value",0.0967 (active)
same,normalized growth,"S. cerevisiae deletion strains, locus YOR290C, strain snf2, stronger effect = lower value",0.627 (active)
same,normalized growth,"S. cerevisiae deletion strains, locus YOR316C, strain cot1, stronger effect = lower value",0.0596 (active)
same,normalized growth,"S. cerevisiae deletion strains, locus YPL051W, strain arl3, stronger effect = lower value",0.0672 (active)
same,normalized growth,"S. cerevisiae deletion strains, locus YPL055C, strain LGE1, stronger effect = lower value",0.0641 (active)
same,normalized growth,"S. cerevisiae deletion strains, locus YPL078C, strain atp4, stronger effect = lower value",0.0676 (active)
same,normalized growth,"S. cerevisiae deletion strains, locus YPL106C, strain sse1, stronger effect = lower value",0.103 (active)
same,normalized growth,"S. cerevisiae deletion strains, locus YPL240C, strain hsp82, stronger effect = lower value",0.0557 (active)
same,normalized growth,"S. cerevisiae deletion strains, locus YPL241C, strain CIN2, stronger effect = lower value",0.0528 (active) and 0.999 (inactive)
same,normalized growth,"S. cerevisiae deletion strains, locus YPL256C, strain CLN2, stronger effect = lower value",0.13 (active)
same,normalized growth,"S. cerevisiae deletion strains, locus YPR119W, strain clb2, stronger effect = lower value",0.0619 (active)
same,normalized growth,"S. cerevisiae deletion strains, locus YPR141C, strain kar3, stronger effect = lower value",0.0641 (active)
same,normalized growth,"S. cerevisiae deletion strains, locus YPR163C, strain tif3, stronger effect = lower value",0.0693 (active)
same,normalized growth,"S. cerevisiae deletion strains, locus YPR167C, strain met16, stronger effect = lower value",0.0622 (active)
same,normalized growth,"S. cerevisiae deletion strains, strain wtn01, stronger effect = lower value",0.0586 (active)
same,normalized growth,"S. cerevisiae strains, strain wild type, stronger effect = lower value",0.05 (active)
